From PubChem BioAssay
This is a sample that favours compounds with a hit; in the whole collection about 4% have one here.
KKLEB tox = cytotoxicity in KKLEB CF airway cells, primary screen, cytotoxicity control for CF NF-kB inhibitor project, cell-based, uHTS, fluorescence assay plates; KKLEB CF airway cells viability, ATPlite luminescence, overnight; active compounds read low; cells stimulated with P. aeruginosa culture filtrate; activity change (cytotoxicity), % at 5 µM; 0.36% of 360,000 active; AID 602141, 2011;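 active = corrected activity change at or below -50% at 5 µM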
Peg3 promoter = Peg3 promoter-driven luciferase inhibitors, primary screen, cell-based, HeLa, luciferase luminescence | HeLa PEG-Prom luciferase reporter, overnight | inhibition, % at 20 µM | 1.7% of 360,000 active | AID 588405, 2011;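 active = inhibition of at least 50% at 20 µM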
TROY NFkB inh = inhibitors of TROY-driven NF-kB signaling, primary screen, Q293 LMP1-TROYcd cells, NF-kB luciferase, uHTS. 0.98% of 360,000 active. inhibition, % at 10 µM. Q293 LMP1-TROYcd NF-kB luciferase reporter, 4 h;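 active = compounds whose plate-normalised and pattern-corrected inhibition of the luciferase reporter signal at the single screening dose is 50% or more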
HIF-2a block = HIF-2a reporter inhibitors, primary screen, luminescence, 786-0 RCC cells | 0.72% of 360,000 active | 786-0 RCC cells HIF-2a reporter, luciferase luminescence, overnight | AID 624352, 2012 | inhibition, % at 18.8 µM;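 active = inhibition of the luminescence signal of 40% or more relative to plate controls, in a single-dose primary screen at 18.75 µM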
CF NFkB block = inhibitors of PAF-induced NF-kB signaling, primary screen, cell-based, GFP fluorescence, uHTS | KKLEB NF-kB-GFP reporter, GFP fluorescence overnight | inhibition, % at 5 µM | 0.86% of 360,000 active;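 active = at least 50% inhibition at 5 µM, scaled per plate between neutral and stimulator controls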;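 note: PAF is a Pseudomonas aeruginosa culture filtrate used as stimulus; plate controls were PAF-stimulated DMSO wells for no effect and unstimulated DMSO wells for full effect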
TWEAK Fn14 block = inhibitors of TWEAK-Fn14 signaling, primary screen, luciferase reporter cells, uHTS; inhibition, % at 10 µM; AID 1159606, 2016; 2% of 360,000 active; TWEAK-stimulated Fn14 reporter cells, luciferase luminescence, 8 h; in the data active = inhibition above about 50%
An asterisk follows results filed as active; . = not tested or not shown.

SMILES	KKLEB tox	Peg3 promoter	TROY NFkB inh	HIF-2a block	CF NFkB block	TWEAK Fn14 block
Cc1ccc(-c2csc(NC(=O)CSc3nnc4c(n3)[nH]c3ccccc34)n2)cc1	-12.0	55.9*	30.1	-31.4	20.5	22.8
COC(=O)[C@]12CCCCC=C1N(CCC1=CCCCC1)C(=O)[C@H](CC(=O)N1CCN(C(=O)C3CC3)CC1)C2	.	.	1.0	-2.1	.	-2.8
CC(C)C(=O)Nc1ccc(NC(=O)c2ccccn2)cn1	3.3	25.9	41.9	26.4	2.2	75.7*
CC(=O)Nc1ccc(C=NN=C2c3ccccc3-c3ccccc32)cc1	-1.1	73.5*	-31.2	-91.0	-46.2	6.0
NC(=O)c1ccsc1NC(=O)COC(=O)c1ccccn1	5.9	-0.7	-24.9	1.8	-0.8	14.3
NC(c1csc(Nc2ccc(C(F)(F)F)cn2)n1)C1CCCCC1 (configuration not stated)	-14.7	99.4*	6.0	9.0	16.3	-36.1
CC(=O)/C(N=Nc1cc2c(c([N+](=O)[O-])c1C)C(C)(C)CC2(C)C)=C(\C)O	-0.4	22.0	80.8*	14.5	1.5	96.1*
C[C@@H]1CNC(=O)c2c(C(=O)NC3CCN(C(=O)OC(C)(C)C)CC3)ncn21	9.1	10.9	15.4	14.2	-20.3	-12.7
COc1cccc(CN2CCNC(=O)C2CC(=O)NCC(C)(C)N2CCOCC2)c1OC (configuration not stated)	11.0	-0.5	-13.0	13.5	-17.8	1.2
Cc1ccc(S(=O)(=O)NCc2ccccc2)cc1C(=O)N1CCN(S(=O)(=O)c2ccccc2)CC1	-10.6	14.7	-21.2	16.0	5.5	6.3
Cc1ccc(-n2c(SCC(=O)O)nc3sc4c(c3c2=O)CCCC4)cc1	13.9	8.2	-0.2	17.1	-18.6	10.4
COc1ccccc1C(=O)NCc1ccc(-c2nc3ccccc3s2)cc1	-9.9	-19.6	45.1	21.9	7.5	75.8*
Cc1cc(C)nc(S/C=C/C(=O)c2ccccc2F)n1	8.2	96.7*	70.2*	14.7	76.4*	93.2*
COc1cc2c(c(OC)c1OC)-c1ccc(SC)c(=O)cc1C(NC=O)CC2 (configuration not stated)	-31.8	-14.1	29.2	22.4	47.9	57.2*
CC(C)c1ccc(OCc2ccc(C(=O)N(C)C)o2)cc1	-1.1	-265.6	-35.2	-254.2	-10.1	-21.3
O=C1CCN(Cc2ccc(Cl)cc2Cl)C(=O)N1	0.0	9.6	-4.4	12.2	3.2	7.0
COc1ccc(/C=N\NC(=O)/C(=C\Nc2nccc(C)n2)NC(=O)c2ccccc2)cc1	-4.6	-13.7	.	-11.8	4.3	70.7*
Cc1nn(Cc2ccc(Cl)c(Cl)c2)c(C)c1NC(=O)c1sc2ccccc2c1Cl	-24.7	24.4	32.0	17.8	11.7	58.4*
O=C1S/C(=C/c2ccc(N3CCOCC3)o2)C(=O)N1Cc1ccc(F)cc1	15.9	-2.4	2.5	4.6	-8.7	-11.1
COc1ccc(NC(=O)c2ccc(Cl)nc2)cc1S(=O)(=O)N1CCOCC1	-0.8	5.4	5.0	9.2	3.3	13.9
COCCCNC(=O)CCc1c(C)nc2c(c(C)nn2-c2ccccc2)c1C	-1.1	8.1	5.8	20.2	4.9	16.8
Cc1ccc(C(=O)Nc2nc(-c3ccco3)c(-c3ccco3)s2)o1	15.9	-9.2	-6.8	18.2	-74.6	82.6*
C[C@H](CO)N1C[C@H](C)[C@@H](CN(C)S(=O)(=O)c2cccs2)Oc2ccc(NC(=O)Nc3ccc(C(F)(F)F)cc3)cc2C1=O	-16.6	39.5	30.7	17.2	14.0	60.2*
COc1ccc(Cc2nnc(N/N=C/c3ccc(O)cc3)[nH]c2=O)cc1OC	-18.9	59.5*	10.0	-2.7	23.4	26.1
CC(C)(C)C1CCc2onc(C(=O)NC3CCCC3)c2C1 (configuration not stated)	0.1	1.2	13.5	-19.1	3.6	-15.8
Cc1ccc(NS(=O)(=O)c2ccc(-c3coc(C)n3)cc2)c(Cl)c1	7.8	19.8	13.3	3.1	-4.6	-7.9
